# From PubChem BioAssay AID1456 (Vanderbilt High Throughput Screening Facility, 2008)
# The campaign covered roughly 190,000 compounds. About 4,100 (2.2%) were called active. The full list was thinned out, with actives kept by preference. Unmarked numbers belong to inactive results.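 How the source made its calls: active means thallium flux slope and its plate-corrected score both differing from the plate sample mean at a set confidence after two filtering rounds, in either direction; inactive means the rest.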
# Molecular target: Solute carrier family 12 member 5 (Homo sapiens) (UniProt Q9H2X9)
# Test: KCC2 cotransporter modulators, thallium flux, primary screen, cell-based, HEK293 KCC2, FluoZin-2 fluorescence, MLSMR (AID 1456);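 further: slope of fluorescence scaled to starting intensity during 10 to 20 s after thallium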
# Settings: KCC2 cells, thallium flux FluoZin-2 fluorescence; at 10 µM
# Sequence of Solute carrier family 12 member 5 (Homo sapiens) (Q9H2X9 whole entry, looked up): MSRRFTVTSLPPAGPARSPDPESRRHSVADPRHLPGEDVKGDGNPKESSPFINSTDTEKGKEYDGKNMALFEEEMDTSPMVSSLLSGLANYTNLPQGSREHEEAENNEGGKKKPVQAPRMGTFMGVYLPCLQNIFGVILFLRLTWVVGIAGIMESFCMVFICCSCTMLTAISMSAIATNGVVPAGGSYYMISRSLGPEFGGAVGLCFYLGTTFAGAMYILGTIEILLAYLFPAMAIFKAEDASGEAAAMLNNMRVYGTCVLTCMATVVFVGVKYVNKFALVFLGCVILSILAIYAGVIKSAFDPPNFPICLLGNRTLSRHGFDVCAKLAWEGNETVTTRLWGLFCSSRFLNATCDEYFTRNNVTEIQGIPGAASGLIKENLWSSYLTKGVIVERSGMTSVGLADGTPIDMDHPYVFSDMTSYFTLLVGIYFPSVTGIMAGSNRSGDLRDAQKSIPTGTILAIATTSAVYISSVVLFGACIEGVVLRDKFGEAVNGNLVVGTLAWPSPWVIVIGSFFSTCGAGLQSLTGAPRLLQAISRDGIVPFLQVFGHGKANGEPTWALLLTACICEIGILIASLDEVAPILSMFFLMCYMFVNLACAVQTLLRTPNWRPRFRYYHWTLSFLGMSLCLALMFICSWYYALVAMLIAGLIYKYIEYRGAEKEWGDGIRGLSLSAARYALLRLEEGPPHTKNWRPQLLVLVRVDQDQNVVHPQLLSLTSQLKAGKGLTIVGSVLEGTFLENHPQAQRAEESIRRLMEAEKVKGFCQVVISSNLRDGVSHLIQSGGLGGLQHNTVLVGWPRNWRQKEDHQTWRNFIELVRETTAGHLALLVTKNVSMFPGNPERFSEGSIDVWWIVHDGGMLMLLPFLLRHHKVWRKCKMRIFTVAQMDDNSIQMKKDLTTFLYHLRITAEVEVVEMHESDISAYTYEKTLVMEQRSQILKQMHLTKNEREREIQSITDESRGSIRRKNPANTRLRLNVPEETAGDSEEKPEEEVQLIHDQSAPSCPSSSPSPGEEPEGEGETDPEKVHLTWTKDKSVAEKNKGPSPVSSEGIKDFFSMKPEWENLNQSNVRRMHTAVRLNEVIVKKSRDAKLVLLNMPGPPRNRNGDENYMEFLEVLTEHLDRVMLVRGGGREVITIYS
row,Structure (SMILES),B-score of Tl+ flux slope (higher = more flux/activation; lower = inhibition)
1,CN1CCN(c2ccc(S(=O)(=O)N3CCOCC3)cc2NC(=O)CCc2ccccc2)CC1,0.193
2,CNC(=O)c1cc2c(ccc3ccccc32)oc1=N,-0.785
3,Cc1cccc(-n2c(SCC(N)=O)nc3c(c2=O)C2(CCCCC2)Cc2ccccc2-3)c1,4.92 (active)
4,COc1ccc(CCNS(=O)(=O)c2cccc3cccnc23)cc1OC,-0.941
5,COc1ccc(OCc2n[nH]c(=S)n2N)cc1,0.178
6,Cc1nc(=O)c(-c2ccccc2)c(C)n1-c1ccc(Br)cc1,-0.435
7,O=C(Nc1nnc(-c2ccco2)o1)c1ccc(S(=O)(=O)N2CCOCC2)cc1,-0.75
8,CCN(CC)C(=O)CS(=O)CC(=O)Nc1cc(OCCOC)c(Cl)cc1Cl (stereo not given),-0.00564
9,O=C(NCCc1ccccc1)Oc1ccc(Cl)cc1,-2.47
10,NC(=O)C1(C(N)=O)OC1c1ccc(Cl)cc1Cl (stereo not given),0.213
11,CCn1c(=O)cc(O)c2ccccc21,0.265
12,Cc1cc(C(=O)NNC(=S)Nc2ccccc2C)cs1,4.58 (active)
13,S=C(NCCc1ccccc1)N1CCn2cccc2C1c1ccncc1 (stereo not given),-2.41
14,c1cncc(-c2nnc3n2C2(CCCCC2)Cc2ccccc2-3)c1,4.46 (active)
15,COc1cc(OC)cc(C(=O)NCCSCc2ccco2)c1,2.23 (active)
16,Cc1onc(-c2ccccc2)c1C(=O)NNC(=S)NC(=O)c1ccc(F)cc1,8.51 (active)
17,C[C@@H](C(=O)Nc1ccc2ccccc2c1)[C@@H]1C[C@@]1(C)[C@@H](NC(=O)c1cccnc1)c1ccccc1,-2.53 (active)
18,COc1ccc(Cn2c(O)c(/C=C3/C=CC=N3)c(=O)[nH]c2=O)cc1,-0.723

row,Structure (SMILES),B-score of Tl+ flux slope (higher = more flux/activation; lower = inhibition)
1,COc1ccccc1OCc1nc2ccccc2s1,-1.36
2,O=C1C2C3C=CC(C3)C2C(=O)N1c1ccc(S(=O)(=O)Nc2nccs2)cc1 (stereo not given),0.592
3,O=C(/C=C/Nc1ccc(S(=O)(=O)Nc2cnc3ccccc3n2)cc1)c1cccnc1,-0.253
4,Cc1ccc(C(=O)NC(=S)NCc2cccnc2)cc1,1.21
5,O=C(CN1CCCC1)N1CCN(c2ccccc2)CC1,0.962
6,CCOC(=O)C1CCN(C(=O)Nc2cccc(OC)c2)CC1,0.26
7,O=C(Nc1ccc(N2CCN(C(=O)c3ccccc3)CC2)c(Cl)c1)c1cccnc1,1.08
8,CCOc1cccc(/C=N/N2C(=O)CSC2=S)c1O,5.34 (active)
9,Nc1nc(Sc2ncccc2[N+](=O)[O-])n[nH]1,-0.977
10,O=S(=O)(c1ccc(F)cc1)N1CCN(C(=S)NCc2ccco2)CC1,-3.94 (active)
11,COc1ccc(CN2CCNC(=O)C2CC(=O)N(C)Cc2ccccn2)cc1OC (stereo not given),-0.00917
12,CC(C)CC(=O)NC(=S)NNC(=O)c1cccc([N+](=O)[O-])c1,0.86
13,O=C(NC1CCN(Cc2ccccc2)CC1)c1c(F)cccc1F,-1.12
14,Cc1ccc(Cc2nc(-c3cccc(C)c3)no2)cc1,-0.589
15,Fc1cc(F)c2nc(N3CCOCC3)sc2c1,-0.123
16,Cc1cccc(NC(=O)/C(=C\c2ccco2)NC(=O)c2ccccc2)c1,0.0694
17,S=C(NCc1ccc2c(c1)OCO2)NCc1ccco1,-0.178
